Results as given in PubChem BioAssay AID1159580 (chemical genetic matrix, 2015).
About 2,000 (36%) of roughly 5,500 compounds were called active. Not shown: some 18% with an inconclusive outcome. Cut-off read from the data, not from the text of the source: active = normalized growth mostly below about 0.91 (no sharp cut-off); inconclusive = no clear call, values can overlap the other calls; inactive = mostly above about 0.92. Some of the results follow.

Assay: chemical genetic growth profiling, strain panel (AID 1159580);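 note: tested at 20 µM; growth read once vehicle control cultures reached saturation at 30 °C; 1 = growth at the plate median or of vehicle wells; lower values mean less growth of the strain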
Conditions: S. cerevisiae deletion strains, growth OD

Measured: normalized growth

COc1ccc(-c2cc(=O)c3c(O)cc(OC)c(OC)c3o2)c(OC)c1
active: locus YEL037C, strain rad23, hits give low values 1.1 [resistant]
inactive: locus YAL021C, strain ccr4, hits give low values 0.977 | locus YAL026C, strain drs2, hits give low values 1.02 | locus YAL030W, strain snc1, hits give low values 1.02 | locus YBL061C, strain skt5, hits give low values 0.997 | locus YBR009C, strain hhf1, hits give low values 0.964 | locus YBR023C, strain chs3, hits give low values 0.989 | locus YBR171W, strain sec66, hits give low values 1.04 | locus YBR231C, strain swc5, hits give low values 0.966 | locus YBR279W, strain paf1, hits give low values 1.01 | locus YCL011C, strain gbp2, hits give low values 1.01 | locus YCL016C, strain dcc1, hits give low values 1 | locus YCL061C, strain MRC1, hits give low values 1.03 | locus YCL069W, strain vba3, hits give low values 1.04 | locus YCR088W, strain abp1, hits give low values 1.03 | locus YDL005C, strain med2, hits give low values 1.02 | locus YDL040C, strain nat1, hits give low values 1.02 | locus YDR001C, strain nth1, hits give low values 1.04 | locus YDR069C, strain doa4, hits give low values 0.97 | locus YDR137W, strain rgp1, hits give low values 0.943 | locus YDR159W, strain sac3, hits give low values 1.02 | locus YDR195W, strain ref2 1.07 | locus YDR297W, strain sur2, hits give low values 1.02 | locus YDR334W, strain swr1, hits give low values 1.05 | locus YDR335W, strain msn5, hits give low values 1.03 | locus YDR392W, strain spt3, hits give low values 0.846 | locus YEL003W, strain gim4, hits give low values 1.01 | locus YEL061C, strain CIN8 (second series), hits give low values 1.04 | locus YER015W, strain faa2, hits give low values 0.971 | locus YER016W, strain bim1, hits give low values 1.02 | locus YER111C, strain swi4, hits give low values 1.05 | locus YER155C, strain BEM2 (second series), hits give low values 0.956 | locus YFR010W, strain ubp6, hits give low values 1 | locus YGL167C, strain pmr1, hits give low values 0.998 | locus YGL173C, strain kem1, hits give low values 1.02 | locus YGL227W, strain vid30, hits give low values 1.04 | locus YGL240W, strain doc1, hits give low values 1.04 | locus YGL253W, strain hxk2, hits give low values 1.01 | locus YHR013C, strain ard1, hits give low values 0.975 | locus YHR027C, strain rpn1, hits give low values 0.985 | locus YHR030C, strain SLT2, hits give low values 1.04 | locus YHR079C, strain IRE1, hits give low values 1.03 | locus YHR142W, strain chs7, hits give low values 1 | locus YJL092W, strain hpr5, hits give low values 1.04 | locus YJL095W, strain BCK1 (second series), hits give low values 1.01 | locus YJL095W, strain BCK1, hits give low values 0.967 | locus YJL115W, strain asf1, hits give low values 1.05 | locus YJL129C, strain trk1, hits give low values 1.02 | locus YJL154C, strain vps35, hits give low values 1.04 | locus YJL164C, strain tpk1, hits give low values 0.95 | locus YJL166W, strain qcr8, hits give low values 1 | locus YJL187C, strain SWE1, hits give low values 1.02 | locus YJR066W, strain TOR1, hits give low values 0.973 | locus YKL160W, strain elf1, hits give low values 0.993 | locus YKR026C, strain gcn3, hits give low values 1.05 | locus YKR091W, strain srl3, hits give low values 1.03 | locus YLL001W, strain dnm1, hits give low values 1.01 | locus YLL026W, hits give low values 1.02 | locus YLL041C, strain sdh2, hits give low values 1.02 | locus YLR027C, strain aat2, hits give low values 0.996 | locus YLR113W, strain HOG1, hits give low values 0.932 | locus YLR221C, strain rsa3, hits give low values 0.966 | locus YLR258W, strain gsy2, hits give low values 1.01 | locus YLR262C, strain YPT6 (second series), hits give low values 0.907 | locus YLR320W, strain mms22, hits give low values 0.966 | locus YLR342W, strain FKS1, hits give low values 0.997 | locus YLR357W, strain rsc2, hits give low values 0.994 | locus YLR370C, strain arc18, hits give low values 1.03 | locus YLR384C, strain iki3, hits give low values 1.02 | locus YML120C, strain ndi1, hits give low values 1.02 | locus YMR058W, strain fet3, hits give low values 0.917 | locus YMR125W, strain sto1, hits give low values 1.05 | locus YMR129W, hits give low values 1.03 | locus YMR205C, strain PFK2, hits give low values 1.01 | locus YMR231W, strain pep5, hits give low values 1.03 | locus YNL071W, strain lat1, hits give low values 1.02 | locus YNL183C, strain NPR1, hits give low values 0.893 | locus YNL209W, strain ssb2, hits give low values 0.937 | locus YNL248C, strain rpa49, hits give low values 1.05 | locus YNL322C, strain KRE1 (second series), hits give low values 1.04 | locus YNR049C, strain mso1, hits give low values 1.03 | locus YOR001W, strain rrp6, hits give low values 1.01 | locus YOR070C, strain gyp1, hits give low values 0.997 | locus YOR080W, strain dia2, hits give low values 1.04 | locus YOR083W, strain WHI5, hits give low values 0.962 | locus YOR106W, strain vam3, hits give low values 0.944 | locus YOR231W, strain MKK1, hits give low values 1.03 | locus YOR265W, strain rbl2, hits give low values 1.01 | locus YOR270C, strain vph1, hits give low values 1.03 | locus YOR290C, strain snf2, hits give low values 0.961 | locus YPL051W, strain arl3, hits give low values 0.916 | locus YPL078C, strain atp4, hits give low values 1.03 | locus YPL106C, strain sse1, hits give low values 0.983 | locus YPL240C, strain hsp82, hits give low values 1.02 | locus YPL256C, strain CLN2, hits give low values 1.01

N#C/C(=C\c1ccc(O)c(O)c1)C(=O)Nc1ccccc1
inactive: locus YAL013W, strain DEP1, hits give low values 0.988 | locus YAL040C, strain CLN3, hits give low values 1 | locus YCL061C, strain MRC1 (second series), hits give low values 1.01 | locus YDR150W, strain NUM1, hits give low values 0.996 | locus YDR363W, strain ESC2, hits give low values 1.05 | locus YER002W, strain NOP16, hits give low values 1.01 | locus YGR078C, strain PAC10, hits give low values 1.05 | locus YGR229C, strain SMI1, hits give low values 0.966 | locus YJR075W, strain HOC1, hits give low values 1.01 | locus YMR307W, strain GAS1, hits give low values 1 | locus YNL128W, strain TEP1, hits give low values 1.04 | locus YNL175C, strain NOP13, hits give low values 1.03 | locus YNL197C, strain WHI3, hits give low values 1 | locus YNL224C, strain SQS1, hits give low values 1.03 | locus YNL322C, strain KRE1, hits give low values 0.989 | locus YOR083W, strain WHI5 (second series), hits give low values 1.02 | locus YPL055C, strain LGE1, hits give low values 1.01 | locus YPL241C, strain CIN2, hits give low values 1.01
